Experimental data as given in PubChem BioAssay.

Biological target: Dihydroorotate dehydrogenase (quinone), mitochondrial (Plasmodium falciparum (isolate 3D7)) (UniProt Q08210)
Experiment: inhibition of P. falciparum DHODH – biochemical, C-terminal His tag, absorbance 600 nm, primary screen (AID 1175);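 further: recombinant parasite enzyme with a five histidine tag at its C terminus; test concentration not given here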
Settings: PfDHODH enzyme, DCIP absorbance 600 nm; higher = more signal, called active from +8 up or from −8 down

Dihydroorotate dehydrogenase (quinone), mitochondrial (Plasmodium falciparum (isolate 3D7)), sequence (Q08210 whole entry, looked up): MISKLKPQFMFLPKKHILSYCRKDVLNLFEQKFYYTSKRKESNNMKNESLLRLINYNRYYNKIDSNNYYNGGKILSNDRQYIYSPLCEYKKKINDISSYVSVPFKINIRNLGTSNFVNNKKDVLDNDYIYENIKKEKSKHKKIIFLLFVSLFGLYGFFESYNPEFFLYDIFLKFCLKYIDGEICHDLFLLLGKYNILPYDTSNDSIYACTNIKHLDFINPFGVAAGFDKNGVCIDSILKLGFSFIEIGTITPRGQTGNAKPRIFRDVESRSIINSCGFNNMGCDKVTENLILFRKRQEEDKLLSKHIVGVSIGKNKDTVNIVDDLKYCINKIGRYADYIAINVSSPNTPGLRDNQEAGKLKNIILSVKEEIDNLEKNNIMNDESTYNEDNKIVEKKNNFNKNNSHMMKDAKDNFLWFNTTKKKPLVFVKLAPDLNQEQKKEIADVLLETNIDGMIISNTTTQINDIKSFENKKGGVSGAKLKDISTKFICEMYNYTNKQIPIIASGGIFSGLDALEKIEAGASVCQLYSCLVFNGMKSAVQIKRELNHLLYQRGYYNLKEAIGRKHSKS

Composite z-score, inactive:
O=C1c2ccccc2[C@](Cc2ccccc2I)(C(=O)NCCN2CCOCC2)[C@H](c2ccc(CO)cc2)N1Cc1ccccc1 0.215
CN(C)CCCCNC(=O)[C@H]1C[C@H]2C(=O)N3CCC[C@H]3C(=O)N2[C@H]1c1ccc(O)cc1 -0.884
C=C(CCCC)C(=O)CC[C@@H](OC(=O)c1ccccc1-c1ccccc1C(=O)O)c1cccc(OCCO)c1 -0.556
C=C(C(=O)CC[C@H](OC(=O)c1cccnc1)c1ccc(CO)o1)C(C)C -3.18
COc1ccc(C#Cc2ccc3c(c2)[C@]2(C(=O)N3)[C@H](C(=O)N3CCc4cc(OC)c(OC)cc4C3)[C@H]3C(=O)O[C@H](c4ccccc4)[C@H](c4ccccc4)N3[C@@H]2c2ccc(O)cc2)cc1 -0.719
[N-]=[N+]=NCc1ccccc1C[C@@]1(C(=O)N2CCCCC2)N=C(c2ccc(OCCCO)cc2)O[C@@H]1c1ccccc1N=[N+]=[N-] 0.42
C=C[C@@H](COC(C)=O)NS(=O)(=O)c1ccc(Br)cc1 -0.502
CCOC(=O)C[C@H]1[C@H](OC(=O)c2ccc(-c3ccccc3)cc2)[C@@H](NC(=O)c2ccc3ccccc3c2)c2cc(OCCCO)ccc2N1C(=O)c1ccc2ccccc2n1 -0.746
CC(C)(C)OC(=O)CC[C@]1(C(=O)NCCN2CCOCC2)N=C(c2ccc(OCCCO)cc2)O[C@H]1c1ccccc1 -1.63
C=CCOC(=O)[C@@H]1[C@H]2C(=O)O[C@H](c3ccccc3)[C@H](c3ccccc3)N2[C@H](c2ccc(OCCOC(=O)[C@H]3C[C@H]4C(=O)N[C@@H](CC(C)C)C(=O)N4[C@H]3c3ccc(O)cc3)cc2)[C@@]12C(=O)Nc1ccc(I)cc12 0.106
O=C(CS)NCCCCCCNC(=O)[C@@H]1C[C@@H]2C(=O)N3CCC[C@H]3C(=O)N2[C@@H]1c1cccc(OCCO)c1 -0.968
COc1ccccc1CN1C(=O)c2ccccc2[C@@H](C(=O)NC(C)C)[C@@H]1c1ccc(CO)cc1 -0.469
C=CCOC(=O)[C@@H]1[C@H]2C(=O)O[C@H](c3ccccc3)[C@H](c3ccccc3)N2[C@H](c2ccc(OCCOC(=O)[C@H]3C[C@H]4C(=O)N[C@@H](CCCCNC(C)=O)C(=O)N4[C@H]3c3cccc(OCCO)c3)cc2)[C@@]12C(=O)Nc1ccc(I)cc12 -0.406
O=C1OCC=C[C@H]2OC34C=CCN(Cn5nnc6ccccc65)C(=O)[C@H]3N(CCCCCCO)C(=O)[C@@H]4[C@@H]12 (stereo not given in full) -1.32
COC(=O)Cn1c(C(=O)N2CCCC2)cc2c1C[C@H]1CN(C(=O)c3ccccc3)[C@@](Cc3ccc(F)cc3)(C(=O)OC)[C@@H]21 -0.653
COc1cc(OC)c(C(O)C2C=CC3C(=O)N(c4ccccc4)C(=O)C3N2Nc2ccc(C#N)cc2)cc1Br (stereo not given) 1.49
COc1ccc([Si](C)(C)[C@@H]2[C@@H](CC(=O)N3CCC[C@H]3CO)O[C@]3(C(=O)N(Cc4ccc(N5C(=O)c6cccc7cccc5c67)cc4)c4ccccc43)[C@H]2C)cc1 -0.0108
CC=CC(O)C1C=CC2C(=O)N(c3ccccc3)C(=O)C2N1Nc1ccccc1 (stereo not given) -0.174
CC(C)C(=C=CC[C@@H](O)c1ccccc1OCCO)C[C@@H](O)COCc1ccccc1 -5.41
CC(C)(C)N1CC=CC23O[C@@H]4C=CCOC(=O)[C@@H]4[C@H]2C(=O)N(CCCO)[C@@H]3C1=O (stereo not given in full) -0.257
COc1c(C)cc(-c2cc3c(c(-c4ccccc4)n2)[Si](C(C)C)(C(C)C)OC3)cc1C -0.149
Cc1ccc(S[C@]2(C(=O)NCC(C)C)CC(=O)N(Cc3ccccc3Cl)[C@@H]2c2ccc(CO)cc2I)cc1 -0.0436
O=C1O[C@@H](c2ccccc2)[C@@H](c2ccccc2)N2[C@@H](c3ccccc3OCCO)[C@]3(C(=O)Nc4ccc(C#CC5=CCCCC5)cc43)[C@@H](C(=O)NC[C@H](O)c3ccccc3)[C@H]12 0.578
O=C(O)[C@H](Cc1ccccc1)n1cc(-c2ccccn2)nn1 -0.435
CC1CC/C=C\[C@H]2OC34C=CCN(CCN5CCOCC5)C(=O)[C@H]3N(CCO)C(=O)[C@@H]4C2C(=O)O1 (stereo not given in full) -0.4
CCOC(=O)C[C@H]1[C@H](OC(=O)c2ccc(-c3ccccc3)cc2)[C@@H](NC(=O)C2CCCCC2)c2cc(OCCCO)ccc2N1C(=O)c1ccccc1 0.141
COCCCNC(=O)[C@@]1(Sc2ccc(C)cc2)CC(=O)N(Cc2cc(C(F)(F)F)cc(C(F)(F)F)c2)[C@@H]1c1ccc(CO)cc1 -0.669
CCCC[C@@H]1C[C@H]1[C@@H](NC(=O)c1cccnc1)c1ccc(-c2ccccc2)cc1 -0.106
O=C1O[C@@H](c2ccccc2)[C@@H](c2ccccc2)N2[C@@H](c3ccc(O)cc3)[C@]3(C(=O)Nc4ccc(C#CCCO)cc43)[C@@H](C(=O)Nc3nc4ccccc4s3)[C@H]12 -0.292
O=C(O)[C@]1(Cc2ccccc2)N=C(c2ccc(OCCCO)cc2)O[C@@H]1c1ccccc1 0.84
Cc1ccc(S[C@]2(C(=O)NCc3ccccc3)CC(=O)N(C(C)C)[C@@H]2c2ccc(CO)cc2I)cc1 -0.335
Cc1ccc(C(C)CC(O)C2C=CC3C(=O)N(c4ccccc4)C(=O)C3N2Nc2ccc(C(C)C)cc2)o1 (stereo not given) 0.824
C=CC[C@]12N=C(c3ccc(OCCCO)cc3)O[C@H]1c1ccccc1N(C)C2=O 0.582
C=C(COC)/C(=C/C[C@@H](OC(=O)c1ccncc1)c1ccc(CO)o1)c1cnc2ccccc2c1 -7.93
O=C1NC(=O)C2C1C=CC(C(O)c1cc(C(F)(F)F)cc(C(F)(F)F)c1)N2Nc1ccc(Cl)cc1Cl (stereo not given) -0.195
